The campaign covered roughly 310,000 compounds. About 14,000 (4.5%) showed an effect of 50% or more. The effect is printed as a negative number. The entries come from a sample that favours strong results as a whole.
These molecules were tested against human ether-à-go-go-related gene (hERG) potassium channel (human, UniProt Q12809) (assay: primary screen, population patch clamp on CHO cells stably expressing hERG; higher = less effect of the substance).
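Note: peak tail current of the secondary pulse compared with the same well before compound.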

human ether-à-go-go-related gene (hERG) potassium channel, sequence (Q12809 whole entry, looked up): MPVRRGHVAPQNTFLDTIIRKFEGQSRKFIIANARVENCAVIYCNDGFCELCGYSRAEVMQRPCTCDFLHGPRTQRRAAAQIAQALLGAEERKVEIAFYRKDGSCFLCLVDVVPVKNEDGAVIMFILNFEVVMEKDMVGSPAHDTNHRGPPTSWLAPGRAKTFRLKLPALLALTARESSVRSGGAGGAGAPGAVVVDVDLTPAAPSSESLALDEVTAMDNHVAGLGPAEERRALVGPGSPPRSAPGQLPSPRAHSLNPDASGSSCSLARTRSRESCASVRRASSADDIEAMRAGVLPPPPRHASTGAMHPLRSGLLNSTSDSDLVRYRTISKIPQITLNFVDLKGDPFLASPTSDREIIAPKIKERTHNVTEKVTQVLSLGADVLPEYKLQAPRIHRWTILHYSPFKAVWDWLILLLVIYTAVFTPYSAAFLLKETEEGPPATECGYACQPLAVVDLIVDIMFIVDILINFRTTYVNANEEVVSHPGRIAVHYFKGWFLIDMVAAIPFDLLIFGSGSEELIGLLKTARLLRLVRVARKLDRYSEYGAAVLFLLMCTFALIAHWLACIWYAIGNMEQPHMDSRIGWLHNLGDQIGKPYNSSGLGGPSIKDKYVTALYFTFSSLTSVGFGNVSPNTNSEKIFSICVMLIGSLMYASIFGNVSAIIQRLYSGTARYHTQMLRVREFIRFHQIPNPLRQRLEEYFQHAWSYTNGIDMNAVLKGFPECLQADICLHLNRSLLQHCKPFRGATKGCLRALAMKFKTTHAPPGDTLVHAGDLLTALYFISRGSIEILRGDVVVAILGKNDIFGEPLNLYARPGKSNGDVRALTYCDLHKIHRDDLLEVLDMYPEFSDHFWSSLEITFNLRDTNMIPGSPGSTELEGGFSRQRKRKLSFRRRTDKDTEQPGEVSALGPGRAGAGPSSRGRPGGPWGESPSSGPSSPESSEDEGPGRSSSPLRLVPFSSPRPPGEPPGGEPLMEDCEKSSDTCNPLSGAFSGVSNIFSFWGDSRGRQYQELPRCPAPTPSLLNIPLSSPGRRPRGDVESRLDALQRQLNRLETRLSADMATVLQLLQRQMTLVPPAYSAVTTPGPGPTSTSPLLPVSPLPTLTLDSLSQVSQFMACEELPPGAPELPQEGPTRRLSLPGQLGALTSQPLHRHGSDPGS

Compared with `Cc1cc(-c2nc(C)c(C(=O)NNS(=O)(=O)c3ccccc3)s2)no1`, `CN(Cc1c(F)cccc1Cl)C(=O)c1cccc(S(=O)(=O)NCc2ccccc2)c1` is lower in “hERG current change (%, negative = inhibition) at 10uM” value: 11.9% for the first, -28% for the second.

First: Cc1ccccc1-c1nnn(Cc2ccc(F)cc2Cl)n1
Second: Cc1ccccc1OCCn1cnc2cc([N+](=O)[O-])ccc2c1=O
The “hERG current change (%, negative = inhibition) at 10uM” value of the first is higher: 10.6% for the first, -7.38% for the second.

Compared with `Cc1cc(C)c2c(Cn3ccnc3)cc(=O)oc2c1`, `Cc1cc(C)c2c(CN3CCN(CCO)CC3)cc(=O)oc2c1` is lower in “hERG current change (%, negative = inhibition) at 10uM” value: 1.13% for the first, -50.4% for the second.

First: Cc1cc(C)c2c(CN3CCN(C/C=C/c4ccccc4)CC3)cc(=O)oc2c1
Second: CCc1ccc2oc(=O)cc(CN3CCN(CCO)CC3)c2c1
The “hERG current change (%, negative = inhibition) at 10uM” value of the first is lower: -76.9% for the first, -14.9% for the second.

First: COC(=O)c1ccc(Cl)c(NC(=O)CN(c2ccc3c(c2)OCO3)S(C)(=O)=O)c1
Second: CC(=O)N1c2ccc(S(=O)(=O)NCC3CCC(C(=O)NCc4ccc(C)o4)CC3)cc2CC1C (stereo not drawn)
The “hERG current change (%, negative = inhibition) at 10uM” value of the first is higher: 7.68% for the first, -3.13% for the second.

Going from `O=C(O)CCC(NC(=O)c1cncc(O)c1)C(=O)O` (stereo not drawn) to `O=C(Nc1ccccc1)C(=O)Nc1ccc2c(c1)N(C(=O)C1CC1)CCC2`, the “hERG current change (%, negative = inhibition) at 10uM” value falls from -4.94% to -5.26%.

Going from `CCCC1(c2ccccc2)NC(=O)N(CC(=O)N(C)Cc2c(F)cccc2Cl)C1=O` (stereo not drawn) to `CCOc1ccc(N2C(=O)CN=C2Nc2ccccc2Cl)cc1`, the “hERG current change (%, negative = inhibition) at 10uM” value falls from -2.69% to -2.73%.

First: Cc1ccc(C(C2=C(O)CC(C)(C)CC2=O)C2C(=O)CC(C)(C)CC2=O)s1 (stereo not drawn)
Second: CCc1cc(=O)oc2c(C)c(OCC(=O)NCCCN3CCOCC3)ccc12
The “hERG current change (%, negative = inhibition) at 10uM” value of the first is higher: 14.9% for the first, -31.8% for the second.

Going from `CN=C(NC1CCCCC1)c1ccc([N+](=O)[O-])cc1` to `O=C1CCc2cc(S(=O)(=O)NC3CCCCC3)ccc2N1`, the “hERG current change (%, negative = inhibition) at 10uM” value falls from 1.68% to -19.3%.

Compared with `OC(CN1C2=NCCN2c2ccccc21)c1ccc(Br)cc1` (stereo not drawn), `Cl.OC(CN1C2=NCCCN2c2ccccc21)c1ccc(Br)cc1` (stereo not drawn) is lower in “hERG current change (%, negative = inhibition) at 10uM” value: -71% for the first, -83.9% for the second.

Compared with `Cl.OCCN1C2=NCCCN2c2ccccc21`, `Cl.OC(CN1C2=NCCCN2c2ccccc21)c1ccc(Cl)cc1` (stereo not drawn) is lower in “hERG current change (%, negative = inhibition) at 10uM” value: 5.78% for the first, -75.9% for the second.

Compared with `O=C1CSC(=S)N1c1cccnc1`, `Nc1cc(=O)[nH]c(N2CCN(c3ccccc3)CC2)n1` is higher in “hERG current change (%, negative = inhibition) at 10uM” value: -7.65% for the first, 24.2% for the second.

Going from `CCOc1ncccc1C(=O)OCc1csc(CC(=O)Nc2ccccc2C)n1` to `CCn1ccnc1CN1CCC(n2nccc2NC(=O)c2ccccc2OC)CC1`, the “hERG current change (%, negative = inhibition) at 10uM” value falls from 0.199% to -69.9%.

First: Cc1ccc2[nH]c(O)c(N=NC(N)=S)c2c1
Second: CCCc1cc(=O)[nH]c(Nc2ccc(Cl)cc2)n1
The “hERG current change (%, negative = inhibition) at 10uM” value of the first is higher: 19.3% for the first, 6.28% for the second.

First: COc1cccc(NC(=O)Cc2cccs2)c1
Second: COc1ccc(C(=O)Nc2ccnn2C2CCN(Cc3ccccn3)CC2)cc1
The “hERG current change (%, negative = inhibition) at 10uM” value of the first is higher: 14.4% for the first, 5.54% for the second.

Going from `O=C(CC1CCCC1)Nc1cc(C(F)(F)F)ccc1-n1cncn1` to `Cc1ccc(C(=O)Nc2cc(C(F)(F)F)ccc2-n2cncn2)o1`, the “hERG current change (%, negative = inhibition) at 10uM” value rises from -10.4% to -9.88%.

Compared with `Cc1cc(CN2CCN(CC(=O)Nc3cc(C(F)(F)F)ccc3-n3cncn3)CC2)no1`, `O=C(CN1CCOCC1)Nc1ccc(N2CCN(c3ccccc3)CC2)c(F)c1` is higher in “hERG current change (%, negative = inhibition) at 10uM” value: -69.8% for the first, 2.59% for the second.

Going from `CC(C)(C)n1ncc2c(=O)n(CC(=O)c3ccccc3)cnc21` to `CCn1ccnc1CN1CCC(n2nccc2NC(=O)CCc2ccccc2)CC1`, the “hERG current change (%, negative = inhibition) at 10uM” value rises from -10.4% to -3.91%.

Compared with `O=C1CCc2cc(OCCCCc3nnnn3C3CCCCC3)ccc2N1`, `COc1ccc(N2CCN(Cc3nnnn3C3CCCCC3)CC2)cc1` is higher in “hERG current change (%, negative = inhibition) at 10uM” value: -64.1% for the first, 6.34% for the second.

Compared with `CN(C(=O)COC(=O)c1cn(C)c2ccccc12)C1CCCCC1`, `COc1ccccc1C(=O)Nc1ccnn1C1CCN(Cc2ccn[nH]2)CC1` is lower in “hERG current change (%, negative = inhibition) at 10uM” value: 6.55% for the first, -36.1% for the second.

First: COc1cc(CN2CCC(n3nccc3NC(=O)c3ccccc3OC)CC2)ccc1F
Second: COc1ccccc1C(=O)Nc1ccnn1C1CCN(Cc2ccc3nonc3c2)CC1
The “hERG current change (%, negative = inhibition) at 10uM” value of the first is lower: -76.7% for the first, -72.1% for the second.

Going from `CCOc1ccc(CN2CCC(n3nccc3NC(=O)c3ccccc3OC)CC2)cc1` to `COc1ccccc1C(=O)Nc1ccnn1C1CCN(Cc2ncc[nH]2)CC1`, the “hERG current change (%, negative = inhibition) at 10uM” value rises from -82.8% to -16.3%.

Compared with `COc1cc(CN2CCC(n3nccc3NC(=O)C3CCOC3)CC2)ccc1F` (stereo not drawn), `COc1ccc(C(=O)Nc2ccnn2C2CCN(Cc3ccc4nonc4c3)CC2)cc1` is lower in “hERG current change (%, negative = inhibition) at 10uM” value: -6.78% for the first, -43.1% for the second.

First: COc1ccc(/C=N/Nc2nc(-c3cccnc3)nc3ccccc23)cc1OC
Second: O=C(Nc1ccon1)C(Sc1ccccc1)c1ccccc1 (stereo not drawn)
The “hERG current change (%, negative = inhibition) at 10uM” value of the first is lower: -22.2% for the first, -8.32% for the second.

From article PMC4336329 (PLoS ONE, 2015)
